Source: PubChem BioAssay (NCATS)
Inconclusive results are not listed. A call without a number means that no potency is given here. Activity calls are given as the source filed them. Unless noted, calls follow the shape of the dose curve; as a rule, active = well fitted curve in the direction sought with a large enough effect; inconclusive = small, poorly fitted or top-dose-only effect, or another doubt; inactive = no such curve, though single readings can be large; an effect the other way counts as inactive or inconclusive.

What was measured:
[1] = biological target: D(1A) dopamine receptor (Homo sapiens) (UniProt P21728); assay: HTS Assay for Allosteric Agonists of the Human D1 Dopamine Receptor: Primary Screen for Potentiators (AID 488982)
D(1A) dopamine receptor (Homo sapiens), sequence (P21728 whole entry, looked up): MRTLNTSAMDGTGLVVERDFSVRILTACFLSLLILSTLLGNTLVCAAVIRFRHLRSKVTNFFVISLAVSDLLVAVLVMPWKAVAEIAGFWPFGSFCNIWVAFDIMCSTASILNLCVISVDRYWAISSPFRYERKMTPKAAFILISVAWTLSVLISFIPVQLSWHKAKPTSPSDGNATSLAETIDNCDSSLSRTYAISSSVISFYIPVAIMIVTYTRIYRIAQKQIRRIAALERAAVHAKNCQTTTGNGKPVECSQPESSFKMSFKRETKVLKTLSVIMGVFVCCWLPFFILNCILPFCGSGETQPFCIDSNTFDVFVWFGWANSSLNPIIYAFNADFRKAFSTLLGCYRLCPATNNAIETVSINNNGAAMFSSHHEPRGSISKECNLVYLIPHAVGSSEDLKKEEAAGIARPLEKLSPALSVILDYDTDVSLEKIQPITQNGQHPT
Outline: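 Tetracycline-induced HEK293 T-REx cells force-coupled to calcium signalling were incubated overnight at 30 C and dye-loaded at room temperature. Calcium flux over 180 s after compound addition flagged agonists; a further 180 s read after EC20 dopamine flagged potentiators.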

[2] = biological target: D(1A) dopamine receptor (Homo sapiens) (UniProt P21728); assay: HTS Assay for Allosteric Agonists of the Human D1 Dopamine Receptor: Primary Screen for Antagonists (AID 488983);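 also: calcium flux response to an EC80 dopamine challenge measured with no-wash dye; nearly all actives have a fitted effect of over 65% in size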; also: potency is read from the fitted curve at half-maximal effect
Outline: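 Calcium flux readout, no-wash dye, inducible HEK293 T-REx D1 line (force-coupled). Compound added after 10 s baseline, 180 s kinetic read; then dopamine at EC80, further 180 s read.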

[3] = biological target: ATP-dependent 6-phosphofructokinase (Trypanosoma brucei brucei) (UniProt O15648); assay: qHTS Assay to Find Inhibitors of T. brucei phosphofructokinase: hit validation (AID 492961);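 also: luminescence reports ADP formed as PFK phosphorylates fructose-6-phosphate with ATP; series mostly up to about 51 µM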
Outline: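 Percent activity derived from corrected luminescence, normalized between 0x and 1x enzyme controls, then fitted to concentration-response curves. Conditions: 1.25 nM PFK, 0.1 mM ATP, 0.5 mM F6P, 45 min RT.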

[4] = biological target: ATPase family AAA domain-containing protein 5 (Homo sapiens) (UniProt Q96QE3); assay: Validation screen for small molecules that inhibit ELG1-dependent DNA repair in human embryonic kidney (HEK293T) cells expressing luciferase-tagged ELG1 (AID 493107);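 also: cells co-treated with the DNA-damaging agent 5-fluorouridine alongside compound; series mostly up to about 46 µM; inhibitors lower the ELG1-luciferase luminescence signal; nearly all actives have a fitted effect of over 70% in size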
ATPase family AAA domain-containing protein 5 (Homo sapiens), sequence (Q96QE3 whole entry, looked up, the tested form may be a part): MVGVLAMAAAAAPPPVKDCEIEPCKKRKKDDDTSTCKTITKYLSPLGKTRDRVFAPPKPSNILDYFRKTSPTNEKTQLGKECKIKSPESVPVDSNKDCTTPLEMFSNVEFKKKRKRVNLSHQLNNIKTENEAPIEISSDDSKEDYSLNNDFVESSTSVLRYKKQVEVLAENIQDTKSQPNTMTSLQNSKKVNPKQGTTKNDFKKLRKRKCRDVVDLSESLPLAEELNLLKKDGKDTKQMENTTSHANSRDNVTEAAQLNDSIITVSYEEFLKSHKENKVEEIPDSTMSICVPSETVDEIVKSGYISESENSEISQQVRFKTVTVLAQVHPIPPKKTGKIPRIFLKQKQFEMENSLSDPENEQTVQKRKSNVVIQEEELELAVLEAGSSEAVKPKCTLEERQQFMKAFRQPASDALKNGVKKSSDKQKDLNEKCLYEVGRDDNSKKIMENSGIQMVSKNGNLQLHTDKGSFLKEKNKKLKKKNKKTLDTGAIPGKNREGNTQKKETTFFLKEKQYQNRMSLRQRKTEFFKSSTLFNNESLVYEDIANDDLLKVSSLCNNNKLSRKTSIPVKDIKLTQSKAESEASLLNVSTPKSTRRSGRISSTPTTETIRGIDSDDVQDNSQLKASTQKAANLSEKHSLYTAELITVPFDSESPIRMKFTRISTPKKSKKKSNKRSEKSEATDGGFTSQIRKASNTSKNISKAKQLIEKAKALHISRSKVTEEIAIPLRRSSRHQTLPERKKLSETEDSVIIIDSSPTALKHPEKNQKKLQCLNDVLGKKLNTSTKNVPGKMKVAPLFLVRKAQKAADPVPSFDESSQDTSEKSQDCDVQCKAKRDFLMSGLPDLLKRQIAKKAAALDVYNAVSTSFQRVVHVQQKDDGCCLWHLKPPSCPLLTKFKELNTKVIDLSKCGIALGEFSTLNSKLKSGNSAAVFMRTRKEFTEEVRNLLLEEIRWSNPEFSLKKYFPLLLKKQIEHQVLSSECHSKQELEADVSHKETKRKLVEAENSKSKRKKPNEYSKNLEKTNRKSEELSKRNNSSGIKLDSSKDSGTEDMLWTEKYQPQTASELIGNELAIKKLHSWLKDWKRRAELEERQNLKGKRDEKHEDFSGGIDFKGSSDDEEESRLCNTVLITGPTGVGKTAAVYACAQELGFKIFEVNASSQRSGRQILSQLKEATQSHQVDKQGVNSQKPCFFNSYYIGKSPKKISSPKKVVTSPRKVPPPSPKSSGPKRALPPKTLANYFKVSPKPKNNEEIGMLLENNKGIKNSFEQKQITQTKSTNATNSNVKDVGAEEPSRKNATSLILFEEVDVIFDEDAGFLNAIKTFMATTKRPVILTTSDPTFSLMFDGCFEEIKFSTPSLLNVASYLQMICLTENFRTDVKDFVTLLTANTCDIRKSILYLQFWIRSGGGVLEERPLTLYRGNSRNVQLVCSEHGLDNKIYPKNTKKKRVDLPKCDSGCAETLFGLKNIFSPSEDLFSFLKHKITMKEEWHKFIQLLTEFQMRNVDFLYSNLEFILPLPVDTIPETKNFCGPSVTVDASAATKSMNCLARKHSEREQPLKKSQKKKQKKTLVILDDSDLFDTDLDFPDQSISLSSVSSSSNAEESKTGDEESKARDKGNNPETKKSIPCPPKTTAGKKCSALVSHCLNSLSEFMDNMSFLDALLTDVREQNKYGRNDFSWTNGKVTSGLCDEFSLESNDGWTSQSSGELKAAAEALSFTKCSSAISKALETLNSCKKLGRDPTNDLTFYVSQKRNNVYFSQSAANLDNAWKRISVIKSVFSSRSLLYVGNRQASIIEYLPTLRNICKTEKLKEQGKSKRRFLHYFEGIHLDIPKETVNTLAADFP
Outline: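 ELG1-luciferase HEK293T reporter; 5-fluorouridine + compound/DMSO, 16 hr, 37 °C, 5% CO2; ONE-Glo 30 min RT; luminescence read, qHTS format.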

[5] = biological target: Thyrotropin-releasing hormone receptor (Homo sapiens) (UniProt P34981); assay: qHTS for Small Molecule Agonists and Allosteric Enhancers of Human TRH Receptor: Validation Screen for Agonists (AID 493127;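 active = calcium activation more than 3 SD above the typical response in the agonist read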;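 also: intracellular calcium rise by fluo-8 fluorescence before TRH EC20 addition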); settings: TRH receptor agonist cell assay; at 2 µM; stronger effect = higher value
Thyrotropin-releasing hormone receptor (Homo sapiens), sequence (P34981 whole entry, looked up): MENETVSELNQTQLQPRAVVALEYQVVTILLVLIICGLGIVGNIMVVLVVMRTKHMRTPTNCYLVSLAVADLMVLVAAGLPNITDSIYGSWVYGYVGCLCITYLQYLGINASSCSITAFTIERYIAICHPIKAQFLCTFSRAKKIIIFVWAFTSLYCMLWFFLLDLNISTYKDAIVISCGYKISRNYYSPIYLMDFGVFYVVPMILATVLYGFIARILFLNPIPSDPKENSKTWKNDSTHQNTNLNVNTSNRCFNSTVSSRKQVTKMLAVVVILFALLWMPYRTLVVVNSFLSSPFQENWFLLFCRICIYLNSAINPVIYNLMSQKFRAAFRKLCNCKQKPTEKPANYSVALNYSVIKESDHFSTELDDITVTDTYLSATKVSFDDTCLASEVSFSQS
Outline: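 Read-out: intracellular calcium release measured kinetically by FDSS (fluo-8, ex 480/em 530 nm), 1 reading/s after a 10-cycle baseline. TRHR cells, 2000/well, cultured 18 h at 33.5C, dye-loaded at room temp. Compound-evoked positive calcium signal flags agonists.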

[6] = Nrf2 qHTS screen for inhibitors: Validation (AID 493153; active = well fitted inhibition curve with a large enough effect in the main read-out, with a control signal flat, not every such curve was filed as active); settings: Potency: luciferase luminescence; viability change: measured here: cytotoxicity max response
Outline: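 Concentration-response test in A549 ARE_Fluc reporter cells (5% FBS OPTI-MEM), compound exposure 18-24 h at 37°C, 5% CO2. Cell viability measured first by CellTiter-Fluor fluorescence; ARE-driven luciferase luminescence then measured as Nrf2 activity.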

[7] = qHTS for Inhibitors of Cell Surface uPA Generation: Validation Assay (AID 493164);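 also: RAW 264.7 macrophage cells exposed to compound for 18 h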
Outline: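 Compounds are titrated over seven points (2.45 nM–38.3 uM final) onto pre-plated RAW 264.7 cells and incubated for 18 h. Retained intracellular ATP, measured with ATP-Lite, indicates blocked lethal factor entry.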

[8] = biological target: Galactokinase (Homo sapiens) (UniProt P51570); assay: qHTS Validation Assay for Inhibitors of Human Galactokinase (GALK) (AID 493189)
Galactokinase (Homo sapiens), sequence (P51570 whole entry, looked up): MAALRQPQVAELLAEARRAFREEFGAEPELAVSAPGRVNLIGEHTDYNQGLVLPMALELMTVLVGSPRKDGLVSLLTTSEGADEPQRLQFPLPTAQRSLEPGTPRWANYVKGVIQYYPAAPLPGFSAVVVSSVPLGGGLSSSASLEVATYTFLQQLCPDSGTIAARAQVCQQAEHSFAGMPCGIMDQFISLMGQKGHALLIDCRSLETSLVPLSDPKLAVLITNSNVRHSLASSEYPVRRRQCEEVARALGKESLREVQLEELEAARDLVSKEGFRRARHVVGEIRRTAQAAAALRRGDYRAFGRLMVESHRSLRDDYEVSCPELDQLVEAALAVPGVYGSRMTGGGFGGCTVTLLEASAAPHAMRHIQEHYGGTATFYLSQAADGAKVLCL
Outline: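 5 nM GALK / 100 uM galactose / 35 uM ATP, 20 mM HEPES pH8.0, 5 mM MgCl2, 60 mM NaCl, 1 mM DTT, 0.01% BSA (final). RT 1 h; Kinase-Glo Plus luminescence.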

[9] = Validation screen for small molecules that induce DNA re-replication in SW480 colon adenocarcinoma cells (AID 504364)
Outline: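 Read-out: total Hoechst intensity of nuclei by fluorescence scanning imager; hits raise the fraction of nuclei with elevated DNA content. Cells received compound for 48 hr at 37 C before a 40 min stain.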

[10] = biological target: phosphoglycerate mutase (Leishmania major) (UniProt Q4Q090); assay: qHTS Validation Assay to Find Inhibitors of Phosphoglycerate Mutase (AID 504548);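 also: end-point luminescence from Kinase-GloPlus after the PGAM reaction; series mostly up to about 58 µM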
phosphoglycerate mutase (Leishmania major), sequence (Q4Q090 1-553): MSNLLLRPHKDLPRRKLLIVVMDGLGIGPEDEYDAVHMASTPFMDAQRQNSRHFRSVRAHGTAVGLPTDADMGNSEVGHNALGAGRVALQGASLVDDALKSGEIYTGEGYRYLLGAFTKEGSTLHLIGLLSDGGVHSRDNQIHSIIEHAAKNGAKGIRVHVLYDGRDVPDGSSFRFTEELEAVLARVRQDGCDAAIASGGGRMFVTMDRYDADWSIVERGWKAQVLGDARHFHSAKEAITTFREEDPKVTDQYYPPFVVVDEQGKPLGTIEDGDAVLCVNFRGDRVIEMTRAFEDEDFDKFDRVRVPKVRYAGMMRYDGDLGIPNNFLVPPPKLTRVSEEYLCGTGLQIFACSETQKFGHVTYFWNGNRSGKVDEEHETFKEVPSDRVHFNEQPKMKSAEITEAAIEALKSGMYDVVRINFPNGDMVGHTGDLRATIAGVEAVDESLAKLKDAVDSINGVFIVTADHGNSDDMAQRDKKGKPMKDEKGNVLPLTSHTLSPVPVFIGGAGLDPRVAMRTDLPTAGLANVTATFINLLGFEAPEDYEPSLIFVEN
Outline: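 L. major PGAM (1.25nM final) was added to substrate buffer and pinned compound, incubated 45 minutes at room temperature, then Kinase-GloPlus added; luminescence read after 10 minutes. Buffer: 100 mM TEA pH 7.6, 5 mM MgCl2, 0.01% Tween-20.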

[11] = biological target: Ubiquitin carboxyl-terminal hydrolase 1 (Homo sapiens) (UniProt O94782); assay: Inhibitors of USP1/UAF1: Pilot qHTS (AID 504865);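 also: rhodamine fluorescence freed from ubiquitin-rhodamine substrate followed over time; top concentration of the series differs between compounds; nearly all actives have a fitted effect of over 35% in size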
Outline: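 In 50mM HEPES pH 7.8 containing 0.5mM EDTA, 1mM TCEP, 0.1 mg/ml BSA and 0.01% Tween-20, 1nM USP1/UAF1 is exposed to compound for 15 min, then Ub-Rho (150nM final) is added and fluorescence is read over time.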

[12] = qHTS for Inhibitors of ATXN expression: Validation (AID 588378); also: nearly all actives have a fitted effect of over 75% in size; also: potency is read from the fitted curve at half-maximal effect
Outline: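 Compounds were pinned onto attached HEK293 cells carrying an ATXN2-firefly luciferase construct and incubated 24 hrs at 37 degrees C. Each well then received a fluorescent viability reagent followed by luciferase substrate for end-point luminescence.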

[13] = Validation screen for small molecules that induce genotoxicity in human embryonic kidney (HEK293T) cells expressing luciferase-tagged ELG1 (AID 493106)
Outline: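 qHTS format; 2,000 HEK293T ELG1-luc cells/well; 23 nL compound via pin tool; 16 hr, 37 °C/5% CO2; ONE-Glo, 30 min RT; luminescence read.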

[14] = biological target: Peptidyl-prolyl cis-trans isomerase NIMA-interacting 1 (Homo sapiens) (UniProt Q13526); assay: qHTS Validation Assay to Find Inhibitors of Pin1 (AID 504536; active = well fitted inhibition curve with a large enough effect in the polarisation, with a control signal flat, not every such curve was filed as active; the % refers to the polarisation)
Peptidyl-prolyl cis-trans isomerase NIMA-interacting 1 (Homo sapiens), sequence (Q13526 whole entry, looked up): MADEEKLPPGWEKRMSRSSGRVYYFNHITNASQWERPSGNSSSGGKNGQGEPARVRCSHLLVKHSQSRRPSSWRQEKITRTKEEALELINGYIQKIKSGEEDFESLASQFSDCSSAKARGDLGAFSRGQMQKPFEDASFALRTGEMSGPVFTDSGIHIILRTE
Outline: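 Fluorescence polarization competition: compounds (titration) displace HiFluor-488-labeled Pin1-1b peptide from Pin1 (0.3 uM final) in pH 7.5 HEPES buffer with DTT, 10 min at room temperature; %Activity normalized to no-enzyme wells, curves fitted.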

[15] = qHTS for Inhibitors of ATXN expression: Validation of Cytotoxic Assay (AID 588349)
Outline: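 Cytotoxicity counter-screen: HEK293 cells exposed to compound titrations, 72 hr, 37 degrees C. Read-out is intracellular ATP (CellTiter Glo luminescence) as a viability measure.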

[16] = biological target: Phosphoglycerate kinase, glycosomal (Trypanosoma brucei brucei) (UniProt P07378); assay: qHTS Validation Assay to Find Inhibitors of Phosphoglycerate Kinase (AID 504547)
Phosphoglycerate kinase, glycosomal (Trypanosoma brucei brucei), sequence (P07378 whole entry, looked up): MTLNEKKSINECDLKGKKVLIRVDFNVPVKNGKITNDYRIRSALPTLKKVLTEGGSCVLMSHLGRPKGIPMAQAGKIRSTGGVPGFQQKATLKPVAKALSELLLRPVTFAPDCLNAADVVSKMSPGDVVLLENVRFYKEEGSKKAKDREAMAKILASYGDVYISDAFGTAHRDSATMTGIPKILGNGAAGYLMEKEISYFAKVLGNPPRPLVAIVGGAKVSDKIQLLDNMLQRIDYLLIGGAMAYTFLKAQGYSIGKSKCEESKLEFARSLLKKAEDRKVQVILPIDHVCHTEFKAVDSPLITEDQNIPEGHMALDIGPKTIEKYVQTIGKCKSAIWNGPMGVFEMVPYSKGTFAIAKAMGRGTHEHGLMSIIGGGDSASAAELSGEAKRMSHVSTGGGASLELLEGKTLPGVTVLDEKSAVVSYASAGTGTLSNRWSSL
Outline: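 In TEA buffer (100mM, pH 7.6) containing 5mM MgCl2 and 0.01% Tween-20, the GAPDH-coupled PGK reaction proceeded for 60 minutes at room temperature before a single luminescence reading using Kinase-Glo Plus.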

[17] = biological target: DNA dC->dU-editing enzyme APOBEC-3G (Homo sapiens) (UniProt Q9HC16); assay: qHTS for inhibitors of Vif-A3G interactions: Validation (AID 588379)
DNA dC->dU-editing enzyme APOBEC-3G (Homo sapiens), sequence (Q9HC16 whole entry, looked up): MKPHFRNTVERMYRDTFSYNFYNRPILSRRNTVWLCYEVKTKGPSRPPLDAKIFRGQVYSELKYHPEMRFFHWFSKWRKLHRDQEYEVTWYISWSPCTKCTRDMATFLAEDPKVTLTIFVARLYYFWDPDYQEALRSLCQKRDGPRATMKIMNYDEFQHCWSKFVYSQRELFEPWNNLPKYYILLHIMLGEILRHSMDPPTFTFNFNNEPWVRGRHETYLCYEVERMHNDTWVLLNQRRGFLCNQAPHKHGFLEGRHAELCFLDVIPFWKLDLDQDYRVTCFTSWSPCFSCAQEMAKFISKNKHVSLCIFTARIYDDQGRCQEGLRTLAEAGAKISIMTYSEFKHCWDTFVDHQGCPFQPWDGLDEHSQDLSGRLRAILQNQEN
Outline: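 Yellow fluorescence (Ex 488, Em 500-530) of Vif-coexpressing HeLa A3G-eYFP cells, scanned by Acumen cytometer, reports blocked A3G degradation. Cells plated at 700/well overnight at 37 deg C before compound addition, then a further overnight compound incubation at 37 deg C.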

Row | SMILES | Potency [1] | Potency [2] | outcome [3] | Potency [4] | activation [5] | Potency [6] | viability change [6] | outcome [7] | outcome [8] | outcome [9] | outcome [10] | Potency [11] | Potency [12] | Potency [13] | outcome [14] | Potency [15] | outcome [16] | outcome [17]
1 | CC(=O)OCC1=C(C(=O)O)N2C(=O)[C@@H](NC(=O)Cc3cccs3)[C@H]2SC1 | inactive | inactive | inactive | inactive | 0.938% (inactive) | inactive | 0.396% | inactive | inactive | inactive | inactive | inactive | inactive |  |  |  |  | 
2 | OCCN1CCN(CCCN2c3ccccc3C=Cc3ccccc32)CC1 | inactive | 11.2 µM (active) | inactive | inactive |  | inactive | 4.92% | inactive | inactive | inactive |  | inactive |  | inactive | inactive |  |  | 
3 | CN(C)CCN(Cc1cccs1)c1ccccn1 | inactive | inactive | inactive |  |  | inactive | -0.0804% | inactive | inactive | inactive | inactive | inactive | inactive | inactive | inactive | inactive |  | 
4 | C[C@H](CS)C(=O)N1CCC[C@H]1C(=O)O | inactive | inactive | inactive | inactive | -0.375% (inactive) | inactive | 0.828% | inactive |  | inactive | inactive |  | inactive | inactive | inactive | inactive |  | 
5 | CN(C)C/C=C(/c1ccc(Br)cc1)c1cccnc1 | inactive | 12.6 µM (active) | inactive | inactive | 0.375% (inactive) | inactive | 11.1% | inactive | inactive | inactive | inactive | inactive |  | inactive | inactive | inactive | inactive | 
6 | CN(C)CCCN1c2ccccc2Sc2ccccc21 | inactive | 5.01 µM (active) | inactive |  | 8% (inactive) | inactive | 1.11% | inactive | inactive |  |  | inactive |  | inactive | inactive |  | inactive | 
7 | CCn1nc(C(=O)O)c(=O)c2cc3c(cc21)OCO3 | inactive | inactive | inactive | inactive |  | inactive | -1.17% |  | inactive | inactive | inactive | inactive | inactive |  | inactive |  | inactive | inactive
8 | FC(F)(F)c1ccccc1-n1ccnc1 | inactive | inactive | inactive | inactive | -2.62% (inactive) | inactive | 12.3% |  | inactive | inactive |  | inactive | inactive | inactive | inactive |  |  | inactive
9 | C[N+](C)(C)CCOC(N)=O | inactive | inactive | inactive | inactive | 30.9% (active) | inactive | 14% | inactive | inactive | inactive |  | inactive | inactive | inactive | inactive |  | inactive | 
10 | O=C(O)CN(CCOCCOCCN(CC(=O)O)CC(=O)O)CC(=O)O | inactive | inactive | inactive | inactive |  | inactive | 3.82% | inactive | inactive | inactive | inactive | inactive | inactive | inactive | inactive |  | inactive | 
11 | CC1=C(C)C(=O)C(CCCCC#CCCCC#CCO)=C(C)C1=O | inactive | inactive | inactive |  | -4.88% (inactive) | inactive | 5.77% |  | inactive | inactive |  |  | 20 µM (active) | inactive | inactive |  | inactive | 
12 | NC(=O)c1ncn([C@@H]2O[C@H](CO)[C@@H](O)[C@H]2O)c1O | inactive | inactive | inactive | inactive | 1.12% (inactive) | inactive | 2.79% |  | inactive | inactive |  | inactive | inactive | inactive |  |  | inactive | 
13 | NC/C=C/C(=O)O | inactive | inactive | inactive | inactive | 0.688% (inactive) | inactive | -0.253% | inactive | inactive | inactive |  | inactive | inactive | inactive | inactive | inactive | inactive | 
14 | CCCOc1ccccc1-c1nc2n[nH]nc2c(=O)[nH]1 | inactive | inactive | inactive | inactive | -3.25% (inactive) | inactive | -11.3% | inactive | inactive | inactive | inactive | inactive | inactive | inactive |  | inactive | inactive | inactive
15 | OC(CCN1CCCCC1)(c1ccccc1)C1CCCCC1 (centres undefined) | inactive | inactive | inactive | inactive |  | inactive | -0.392% | inactive | inactive | inactive |  | inactive |  | inactive | inactive |  |  | 
16 | C[N+](C)(C)CCCCCCCCCC[N+](C)(C)C | inactive | inactive | inactive | inactive |  | inactive | -2.44% | inactive | inactive | inactive | inactive | inactive | inactive |  | inactive |  | inactive | 
17 | Cc1ccc(/C(=C\CN2CCCC2)c2ccccn2)cc1 | inactive | inactive | inactive | inactive |  | inactive | 2.7% | inactive | inactive | inactive | inactive | inactive | inactive | inactive | inactive | inactive | inactive | 
